Shown are actives, neighbours in structure and some others; about 2.1% of the full set was active somewhere.
D2 PAM-1: human D2 receptor positive allosteric modulation. P14416. DiscoveRx D2 beta-arrestin cells, luminescence, 90 min; 100% = 57 uM dopamine signal. potentiation, % (concentration not given with the values). 360,000 tested, 0.23% active. AID 624464; in the data active = potentiation above about 50%; inconclusive = mostly about 30% to 49%
Target sequence (P14416 whole entry, looked up): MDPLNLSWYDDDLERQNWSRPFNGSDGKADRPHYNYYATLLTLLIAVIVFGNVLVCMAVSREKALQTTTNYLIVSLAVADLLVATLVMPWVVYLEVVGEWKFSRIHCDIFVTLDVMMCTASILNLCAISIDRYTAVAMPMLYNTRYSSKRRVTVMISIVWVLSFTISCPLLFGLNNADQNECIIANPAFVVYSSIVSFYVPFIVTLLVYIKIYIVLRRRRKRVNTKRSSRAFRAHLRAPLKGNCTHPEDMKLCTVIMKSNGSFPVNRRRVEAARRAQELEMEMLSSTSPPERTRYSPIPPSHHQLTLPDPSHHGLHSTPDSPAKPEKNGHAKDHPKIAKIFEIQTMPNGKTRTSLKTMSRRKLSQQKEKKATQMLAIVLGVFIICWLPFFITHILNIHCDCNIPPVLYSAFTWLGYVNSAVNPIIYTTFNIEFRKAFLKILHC
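PathHunter beta-arrestin assay in DiscoveRx D2 cells. Compounds were added with an EC20 of dopamine (50 nM final) for 90 min at 37 deg C. Luminescence was read 1 h after detection reagent, with 57 uM dopamine as the EC100 control.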
D2 ag-1: agonists of human D2 dopamine receptor (beta-arrestin) | P14416 | DiscoveRx PathHunter D2 beta-arrestin, luminescence, 90 min; 100% = 57 uM dopamine signal | activation, % (test concentration not listed) | 360,000 tested, 0.084% active | AID 624465; in the data active = activation above about 40%; inconclusive = between about 15% and that limit
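Agonist mode: compounds alone added to overnight-plated D2 PathHunter cells for 90 min at 37 C, with 57 uM final dopamine (EC100) defining full response. Beta-arrestin recruitment detected by chemiluminescent reagent, read after 1 h at ambient temperature.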
D2 ag-2: agonists of human D2 dopamine receptor. P14416. HEK293 T-REx D2 cells, calcium flux agonist mode. activation, % at 2 µM. 340,000 tested, 0.53% active. AID 485358;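 active = activation over 3 SD above normal in the single-dose calcium agonist read, cut at about 30% in these data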; note: 0% is about no effect
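In this primary screen, compounds producing a positive calcium signal within 180 s of addition to tetracycline-induced, force-coupled HEK293 Trex D2 cells are flagged; cells are dye-loaded with a no-wash calcium kit beforehand.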
LDHA inh: blocks human lactate dehydrogenase A; AID 1347041; P00338; 480,000 tested, 0.15% active; purified LDHA, NADH/diaphorase-resazurin fluorescence; active compounds read low; activity change, % (values are at about 110 or 230 µM); in the data active = activity change below about -30%; inconclusive = mostly about -25% to -30%;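 note: plate controls were DMSO wells for no effect and wells without enzyme for full effect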
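Enzyme activity of human lactate dehydrogenase 5 (2 nM; 0.06 mM NADH, 0.2 mM pyruvate, 5 min, RT) is measured via a resazurin/diaphorase fluorescence readout of residual NADH.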
D2 antagonist: D2 dopamine receptor (human) antagonism; 340,000 tested, 2% active; P14416; HEK293 TREx D2 cells, calcium flux, dopamine EC80; AID 485344; inhibition, % at 10 µM; in the data active = inhibition above about 30%; inactive = below that, where a call was filed; note: 0% is about no effect
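In this primary screen, negative modulation is detected by tracking calcium flux after an EC80 dopamine challenge in inducible HEK293 T-REx D2 cells preexposed to test compound for 180 s.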
D2 PAM-2: positively modulates the human D2 dopamine receptor allosterically. HEK293 T-REx D2, calcium flux, EC20 dopamine potentiation. potentiation, % at 10 µM. 340,000 tested, 0.34% active. AID 485347;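 active = potentiation over 3 SD above the plate norm, cut at about 30% in these data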; note: 0% is about no effect
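Tetracycline-induced HEK293 T-REx cells force-coupled to calcium signalling expressed D2; compounds were pin-added after a 10 s baseline, read kinetically 180 s, then an EC20 dopamine challenge followed with a further 180 s calcium read.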
The depositor's hits bear a star; ? = inconclusive; / = no result shown; ! = a repeat was not active.

SMILES	D2 PAM-1	D2 ag-1	D2 ag-2	LDHA inh	D2 antagonist	D2 PAM-2
COC(=O)C1=C(c2ccc(F)cc2OCc2ccccc2)C[C@@H]2CC[C@H]1N2C(=O)NC1CCN(Cc2ccccc2)CC1	-17.0	-4.1	-0.1	-1.6	25.6	-18.8
COc1ccc(CCN(C)Cc2cc(C(C)(C)C)c(O)c(C(C)(C)C)c2)cc1OC	/	/	/	0.3	/	/
CN1CCc2c([nH]c3ccccc23)C1	-104.8	-3.6	0.1	2.3	51.4*	-24.5
Oc1ccc(Cl)cc1CN1CCN(Cc2ccccc2)CC1	-40.6	-2.3	-0.7	3.6	31.9*	-24.0
O=C1C=C(N2CC2)c2ccccc2C1=O	4.3	50.8*	/	3.2	/	/
C1=C(c2c[nH]c3ccccc23)CCNC1	/	/	1.6	/	41.9*	-16.1
O=C(Cc1ccccc1)N1CCN(Cc2ccc(Cl)cc2)CC1	-4.8	-5.9	/	-12.9	/	/
CCN(CC)P(=O)(NC(=O)C(Cl)(Cl)Cl)N(CC)CC.[Cl-].[Cl-].[Cl-].[Nd+3]	-5.0	1.2	4.1	-49.0*	-7.4	-0.1
O=C(CCC(=O)N1C[C@H]2C[C@@H](C1)c1cccc(=O)n1C2)NCc1ccccc1	-21.3	-2.8	0.1	-0.9	-3.2	-6.0
CC(C)N1CCN(Cc2c[nH]c3ccccc23)CC1	/	/	/	-1.3	/	/
CCCn1cc2c3c(cccc31)C1CC(C)CN(C)C1C2 (stereo unspecified)	/	/	38.9*	/	86.6*	-28.7
CCOC(=O)CNC(=O)N1Cc2ccccc2-n2nncc2C1	-3.7	-10.4	/	-33.2*	/	/
COc1ccc(CN2CCN(C(=O)COc3ccc4ccccc4c3)CC2)cc1	/	/	/	-2.3	/	/
CC(=O)C1=C(C)OC(N)=C(C(=O)OCc2ccccc2)C12C(=O)Nc1ccccc12 (stereo unspecified)	/	/	/	7.2	/	/
CCCN1CCc2cc(O)cc3c2[C@H]1Cc1ccc(O)c(O)c1-3	128.8*	241.1*	/	60.2	/	/
CC12CCC3C(CCC4=CC(=O)CCC43C)C1CCC2=O (stereo unspecified)	/	/	/	6.5	/	/
O=[N+]([O-])c1ccc(NCc2ccccc2)c2nonc12	3.5	4.7	135.2*	-10.5	44.0*	-20.6
CN(C)C(=O)Oc1ccc2c(=O)c(-c3ccccc3)coc2c1	/	/	/	2.8	/	/
COc1ccc(C(C)=O)cc1CN1CC=C(c2ccccc2)CC1	-10.3	-1.4	3.4	-11.5	78.1*	-27.1
CC(C)N1CC=C(c2c[nH]c3ccccc23)CC1	-39.0	-1.2	/	3.0	/	/
COc1ccc(CNC(=O)CCC(=O)N2C[C@H]3C[C@H](C2)c2cccc(=O)n2C3)cc1OC	-25.7	-2.8	0.4	1.9	36.4*	-1.7
CCOc1ccccc1CN1CCN(c2ccccc2)CC1	/	/	/	4.7	/	/
CC(Nc1ccc([N+](=O)[O-])c2cnccc12)C12CC3CC(CC(C3)C1)C2 (stereo unspecified)	/	/	/	6.3	/	/
Cc1ccc(N2CC(C(=O)OCC(=O)Nc3ccc(C#N)c(Cl)c3)CC2=O)cc1 (stereo unspecified)	/	/	/	-3.6	/	/
COC(=O)C1=C(c2cc3ccccc3s2)C[C@@H]2CC[C@H]1N2C(=O)NC1CC1	-16.5	-0.1	/	5.1	/	/
SMILES	D2 PAM-1	D2 ag-1	D2 ag-2	LDHA inh	D2 antagonist	D2 PAM-2
N#Cc1c(-c2cccc(-c3no[n+]([O-])c3C#N)c2)no[n+]1[O-]	/	/	/	2.6	/	/
O=c1cc(C(F)(F)F)c2cc3c4c(c2o1)CCCN4CCC3	8.6	-0.5	142.7*	-3.0	78.5*	-19.7
Cc1cc(O)c(CN2CCN(c3ccccc3)CC2)cc1C	-30.6	-1.9	6.2	0.7	49.3*	-34.0
CCC1C2Cn3c(nc4ccccc43)C1N(C)O2 (stereo unspecified)	0.7	-1.8	-0.1	-2.8	10.5	33.9*
COc1ccc2ccc(O)c(CN3CC=C(c4ccccc4)CC3)c2c1	-4.0	-1.8	17.2	8.9	18.6	-17.2
c1ccc(CNCCc2c[nH]c3ccccc23)cc1	-3.7	5.1	8.8	-2.5	60.5*	-31.1
CC(C)C(C)NC(=O)COC(=O)c1cn(C)c2ccccc12 (stereo unspecified)	/	/	/	-7.3	/	/
CNC(=S)NC1CC2CCCC(C1)N2CC(C)C (stereo unspecified)	-14.9	0.1	/	-15.5	/	/
CCOc1ccccc1N=C1SCCCN1C	-14.2	-1.9	0.6	-37.7*	7.9	-3.6
Cn1c[n+](C)cc1C(O)c1ccccc1 (stereo unspecified)	-37.2	-0.4	-1.1	-61.3*!	-12.1	4.5
COc1cc(C)cc(CN2CC=C(c3ccccc3)CC2)c1O	-21.0	8.1	-7.9	-0.2	87.9*	-30.2
Cc1cc2c(C(F)(F)F)cc(=O)oc2c2c1NCCC2	2.8	0.5	19.9	-3.6	-17.6	4.8
c1coc(CN2Cc3ccccc3-n3nncc3C2)c1	-2.9	-9.3	/	-31.6*	/	/
Cc1cccc(CNCCc2c[nH]c3ccccc23)c1	-8.4	0.0	0.8	-0.2	46.8*	-18.8
CN(C)C(=O)Oc1ccc2cc(-c3ccccc3)c(=O)oc2c1	/	/	/	-18.6	/	/
CC(Cc1ccco1)NCc1cc2ccccc2o1 (stereo unspecified)	/	/	/	10.1	/	/
CCCN1CCN(Cc2cc(C(C)=O)ccc2OC)CC1	/	/	/	1.0	/	/
C/C=C(\C)C(=O)OC1C(C)=C2C(C1OC(=O)CCCCC)C(C)(OC(C)=O)CC(OC(=O)CCC)C1(O)C2OC(=O)C1(C)O (stereo unspecified)	/	/	66.3*	/	35.9*	-12.0
CCN(CC)P(=O)(c1n(CC)cc[n+]1CC)N(CC)CC	-1.3	-3.9	-0.2	-11.5	-16.7	31.5*
O=C1c2ccccc2C(=O)N1Cc1nc2ccccc2c(=O)n1-c1ccccn1	1.6	1.9	0.5	4.2	31.2*	5.3
CN(C)CCCN1CCC(=O)C2CCCCC21 (stereo unspecified)	/	/	/	13.5	/	/
Cc1ccc(-c2cc(-c3ccccc3)cc(-c3ccccc3)[n+]2-c2ccccc2)cc1	11.0	10.7	1.7	-12.7	38.2*	-2.7
Cc1ccc2c(c1)C(SCC(=O)Nc1ccccc1C(=O)O)c1ccccc1O2 (stereo unspecified)	/	/	/	2.8	/	/
